Most compounds without a hit are left out; they make up all but 18% or so of the library.
TDP1 cell noCPT – qHTS for Inhibitors of human tyrosyl-DNA phosphodiesterase 1 (TDP1): qHTS in cells in absence of CPT | Potency, µM (series often up to 46.2 µM), hits mostly inhibitors | DT40 Tdp1-/- hTDP1 cells, no CPT, ATP luminescence, 48 h | hit rate 15% among 420,000; further: nearly all actives have a fitted effect of over 55% in size
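No-CPT arm: Tdp1-/-;hTDP1 DT40 cells (400/well) plus compounds, incubated ≥48 hr at 37 °C. Readout CellTiter-Glo luminescence.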
TDP1 block – qHTS Assay for Inhibitors of Tyrosyl-DNA Phosphodiesterase (TDP1). Tyrosyl-DNA phosphodiesterase 1 (Homo sapiens), Q9NUW8. recombinant TDP1, AlphaScreen DNA substrate cleavage. Potency, µM (doses to about 130 µM), most hits filed as inhibitors. hit rate 0.28% among 350,000; further: nearly all actives have a fitted effect of over 40% in size
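Recombinant E. coli-expressed Tdp1 (1 nM) preincubated with compound 15 min at RT, then 5'-biotin/3'-phosphotyrosine-FITC DNA substrate (15 nM) added for 5 min. AlphaScreen beads (10 ug/ml) added, 10 min RT; tyrosine-FITC cleavage read as signal loss.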
VDR inhibitor – Inhibitors of the vitamin D receptor (VDR): qHTS | Vitamin D3 receptor (Homo sapiens), P11473 | VDR-SRC2-3 peptide fluorescence polarization, 2 h | Potency, µM, actives largely listed as inhibitors | hit rate 0.93% among 400,000 | AID 504847, 2011
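FP read-out; VDR + SRC2-3 coactivator peptide; 23 nl compound by pintool; 2 h RT incubation; reagents held at 4 deg C, protected from light.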
TDP1 cell CPT – qHTS for Inhibitors of human tyrosyl-DNA phosphodiesterase 1 (TDP1): qHTS in cells in presence of CPT | chicken DT40 Tdp1-/-;hTDP1 cells + 20 nM CPT, ATP luminescence, 48 h | Potency, µM (top dose mostly 46.2 µM), actives largely listed as inhibitors | hit rate 12% among 420,000; further: nearly all actives have a fitted effect of over 55% in size
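Chicken DT40 Tdp1-/- cells complemented with human TDP1, 400 cells/well, exposed to compounds plus 20 nM camptothecin for at least 48 h at 37 C; viability read as ATP content by CellTiter-Glo luminescence.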
PLK1 PBD block – qHTS for Inhibitors of PLK1-PDB (polo-like kinase 1 - polo-box domain): Primary Screen; Serine/threonine-protein kinase PLK1 (Homo sapiens), P53350; Plk1 PBD binding of FITC phosphopeptide, fluorescence polarization; Potency, µM, most hits filed as inhibitors; hit rate 2.8% among 360,000; AID 720504, 2013; further: series mostly up to about 57 µM; nearly all actives have a fitted effect of over 65% in size
GCN5L2 inh – qHTS Assay for Inhibitors of GCN5L2; hit rate 0.21% among 390,000; AID 504327, 2011; Histone acetyltransferase KAT2A (Homo sapiens), Q92830; GCN5L2 HAT assay, ThioGlo1 CoA-SH fluorescence; Potency, µM (doses to about 58.9 µM), actives largely listed as inhibitors
Target sequence (Q92830 whole entry, looked up): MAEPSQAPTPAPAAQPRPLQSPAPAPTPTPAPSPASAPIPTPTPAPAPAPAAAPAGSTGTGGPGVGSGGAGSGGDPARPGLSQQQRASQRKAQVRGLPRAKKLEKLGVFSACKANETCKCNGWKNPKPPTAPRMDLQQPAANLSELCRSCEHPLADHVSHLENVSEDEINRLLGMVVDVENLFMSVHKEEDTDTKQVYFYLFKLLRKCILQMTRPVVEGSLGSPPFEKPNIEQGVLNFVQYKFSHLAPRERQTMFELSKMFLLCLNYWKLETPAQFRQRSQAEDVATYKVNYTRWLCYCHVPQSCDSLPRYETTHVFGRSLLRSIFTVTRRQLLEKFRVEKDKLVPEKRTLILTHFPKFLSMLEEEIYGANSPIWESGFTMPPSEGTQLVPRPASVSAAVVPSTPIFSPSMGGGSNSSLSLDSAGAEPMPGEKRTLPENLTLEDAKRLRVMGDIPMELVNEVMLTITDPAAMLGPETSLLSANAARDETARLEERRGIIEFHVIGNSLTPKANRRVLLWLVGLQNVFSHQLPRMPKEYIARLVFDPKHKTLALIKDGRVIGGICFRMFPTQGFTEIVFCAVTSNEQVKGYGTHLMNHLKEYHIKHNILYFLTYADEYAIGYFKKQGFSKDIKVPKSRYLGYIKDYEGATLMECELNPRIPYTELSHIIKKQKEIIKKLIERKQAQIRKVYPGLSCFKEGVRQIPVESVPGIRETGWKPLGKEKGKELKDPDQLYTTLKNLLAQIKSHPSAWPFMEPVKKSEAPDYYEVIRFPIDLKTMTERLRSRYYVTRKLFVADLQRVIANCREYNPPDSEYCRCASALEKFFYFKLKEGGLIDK
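Titration-based screen in which CoA formation is detected via maleimide probe ThioGlo1 (50uM) turning fluorescent on thiol reaction; substrates H3(1-25) 75uM and acetyl-CoA 70uM, GCN5L2 20nM, 20 min incubation at room temperature.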
Each line names hits and unclear results; the compound was inactive in the other large screens; ! = repeats disagree. The call rests on the fitted dose curve; in most records, active means well fitted curve in the direction sought with a large enough effect; inconclusive means small, poorly fitted or top-dose-only effect, or another doubt; inactive means no such curve, though single readings can be large; an effect the other way counts as inactive or inconclusive.

Cc1ccc(NS(=O)(=O)c2cc(OCC(N)=O)c(C)cc2Cl)cc1	TDP1 cell noCPT inconclusive
CCOC(=O)c1cccc(NC(=O)/C=C/c2ccc([N+](=O)[O-])cc2)c1	TDP1 cell noCPT 8.2µM, TDP1 cell CPT 15µM
COC(=O)CCC(=O)Nc1cc(S(=O)(=O)Nc2ccc(Cl)cc2)ccc1N1CCOCC1	TDP1 cell noCPT inconclusive, PLK1 PBD block 15µM
O=C(O)CCNC(=O)c1ccc(NC(=O)Cc2ccc(Cl)cc2)cc1	none
NC(=O)c1ccc(NC(=O)COC(=O)c2c3c(nc4ccccc24)/C(=C\c2cccs2)CCC3)cc1	TDP1 cell noCPT 20.6µM, TDP1 cell CPT inconclusive
COc1ccc(NC(=O)c2cccn(CC=C(C)C)c2=O)cc1	none
COc1ccccc1NC(=O)N(Cc1ccco1)Cc1cc2c(C)ccc(C)c2[nH]c1=O	none
Cc1ccc(S(=O)(=O)C2(C(=O)N3CCN(c4cc(C)ccc4C)CC3)CC2)cc1	TDP1 cell noCPT inconclusive, TDP1 cell CPT inconclusive
CC(=O)c1c(C)[nH]c(C(=O)OCCOc2ccccc2)c1C	TDP1 cell noCPT 9.2µM, TDP1 cell CPT inconclusive
COc1cc(/C=C2\SC(=S)N(C(C(=O)O)c3ccccc3)C2=O)ccc1O (stereo unspecified)	none
COc1ccc(-c2coc3cc(O[C@@H]4O[C@H](CO)[C@@H](O)[C@H](O)[C@H]4O)ccc3c2=O)cc1	none
CC1=C(C(=O)Nc2ccccc2C(=O)N2CCN(c3ccccc3)CC2)SCCO1	TDP1 cell noCPT 18µM, TDP1 cell CPT inconclusive (no result: TDP1 block, VDR inhibitor, GCN5L2 inh)
COc1ccc(-c2ccc3c(c2)S(=O)(=O)c2cccc(C(=O)N4CCN(c5c(Cl)cncc5Cl)CC4)c2C3=O)cc1OC	TDP1 cell noCPT 5.17µM, TDP1 cell CPT 5.8µM
Cc1cc(C(=O)Nc2ccncc2)ccc1[N+](=O)[O-]	TDP1 cell noCPT 15µM, TDP1 cell CPT inconclusive (no result: TDP1 block)
CC1CC[C@]2(CO)CC[C@]3(C)C(=CCC4[C@@]5(C)CCC(O)C(C)(C)C5CC[C@@]43C)C2C1C (stereo partly specified)	none (no result: PLK1 PBD block)
CC(/C=C/c1ccc2c(c1)OCO2)=N/NC(=O)C1COc2ccccc2O1 (stereo unspecified)	none (no result: TDP1 cell noCPT, VDR inhibitor, TDP1 cell CPT, PLK1 PBD block)
CN1CCN(C(=O)C2=NOC3(C2)C(=O)Nc2ccccc23)CC1 (stereo unspecified)	none (no result: TDP1 block, VDR inhibitor, GCN5L2 inh)
CC(=O)Nc1ccc(Nc2ncnc3c2cnn3-c2ccc(C)cc2C)cc1	TDP1 cell CPT inconclusive
COc1ccc(NS(=O)(=O)c2ccc(N3CCOCC3)c(NC(=O)c3ccc(OC)cc3)c2)cc1	TDP1 cell noCPT 16µM, TDP1 cell CPT 16µM
COc1cc(NC(=O)c2ccccc2)c(OC)cc1NC(=O)CSc1[nH]c(=O)cc(C)c1C#N	TDP1 cell noCPT 2.3µM, TDP1 cell CPT 3.7µM
O=C(/C=C/c1cccs1)N1CCCCC1	none
CC(C)(C)c1ccc(C(=O)c2c[nH]c(C(=O)NCCCN3CCOCC3)c2)cc1	TDP1 cell noCPT 18µM, TDP1 cell CPT inconclusive
COc1cccc(N2CCN(Cc3nc4ccccc4c(=O)[nH]3)CC2)c1	TDP1 cell noCPT inconclusive
Cc1ccc(SCCN2CCC(O)CCC2=O)cc1 (stereo unspecified)	none (no result: TDP1 block)
O=C(NCCN1CCOCC1)C1(C(F)(F)F)CC(CCCO)CCCO1 (stereo unspecified)	none (no result: TDP1 cell noCPT, TDP1 cell CPT, PLK1 PBD block, GCN5L2 inh)
CCOC(=O)c1ccc(OCCOc2cccc(C)c2)cc1	TDP1 block 50µM
N#CC(C#N)=C1C=CC=CN1/C(=C\c1ccco1)C(=O)c1ccccc1	TDP1 cell noCPT 1.46µM, VDR inhibitor 14.1µM, TDP1 cell CPT 1.3µM, PLK1 PBD block 11.9µM
COc1ccc(-n2ncc3c(NCCC4=CCCCC4)ncnc32)cc1	TDP1 cell noCPT inconclusive, TDP1 cell CPT 16µM (no result: PLK1 PBD block)
O=C(NCc1ccccc1CN1CCCC1)c1ccc(Cl)c(S(=O)(=O)N2CCCC2)c1	TDP1 cell noCPT inconclusive, TDP1 cell CPT inconclusive
COc1ccc(C2=NN(C(=O)CSc3nnc(-c4ccccc4F)o3)C(c3ccco3)C2)cc1 (stereo unspecified)	TDP1 cell noCPT 20.6µM, TDP1 cell CPT inconclusive
CCSc1nnc(NC(=O)CSc2sc3c(O)cc(=O)[nH]c3c2C#N)s1	PLK1 PBD block 12µM, GCN5L2 inh inconclusive
CCn1c(=O)n(CC)c2cc(N3CCCC3)c(NC(=O)c3ccccc3OC)cc21	TDP1 cell noCPT 5.8µM, TDP1 cell CPT 6.51µM
CCOC(=O)c1ccccc1NC(=O)CN1C(=O)CCS(=O)(=O)c2ccccc21	TDP1 cell noCPT 21µM, TDP1 cell CPT 23µM
Cc1ccc(-n2ncc(C(=O)Nc3cc(Cl)ccc3Cl)c2C2CCNCC2)cc1	TDP1 cell noCPT 23.1µM, TDP1 cell CPT 23.1µM
CCOc1ccc(-n2cc(C(=O)Nc3ccc(Cl)cn3)c3cc(OC)c(OC)cc3c2=O)cc1	TDP1 cell CPT 2.91µM
Cc1cc(C(=O)NN)c(Cl)cc1Cl	none
CCN(CC)S(=O)(=O)c1ccc(/C=C/C(=O)N(c2ccccn2)C2CCCCC2)cc1	TDP1 cell noCPT 12µM, TDP1 cell CPT inconclusive
CCOC(=O)C1(CCOc2ccccc2)CCN(Cc2ccc(O)c(OCC)c2)CC1	TDP1 cell noCPT inconclusive (no result: TDP1 block)
Clc1ccc(-c2nnc(CSc3nnc(-c4cccs4)n3Cc3ccccc3)o2)cc1	TDP1 cell noCPT 2.9µM, TDP1 cell CPT 6.5µM
Cc1ccc(S[C@@H](CCN2CC[C@H](NC(=O)OCc3ccccc3)CCC2=O)c2ccccc2)cc1	TDP1 cell noCPT 11.2µM, TDP1 cell CPT 23.1µM, PLK1 PBD block inconclusive (no result: TDP1 block)
C[N+]1(CC(=O)OC2CCCCCCCCCCC2)CCCC1	TDP1 cell noCPT 2.6µM, TDP1 cell CPT 4.1µM
CN1CCN(C(=O)CN(C2CCCCC2)S(=O)(=O)c2ccccc2)CC1	none
COc1cc2c(cc1NC(=O)Nc1ccc(F)cc1)oc1ccccc12	TDP1 cell noCPT inconclusive
CC(C)(C)Cc1c(-c2ccc(F)cc2)nc2ccc(Br)cn12	TDP1 cell noCPT 16µM, TDP1 cell CPT inconclusive (no result: TDP1 block, VDR inhibitor, GCN5L2 inh)
Cc1cccc(-c2noc(-c3ccc(NCc4ccccc4)c([N+](=O)[O-])c3)n2)c1	none (no result: PLK1 PBD block)
